# The sample as a whole holds a higher share of hits than the screen did.
# ROC1-CUL1 inh = blocks human RBX1-Cullin-1 di-ubiquitin formation; P62877+Q13616; in vitro K48 di-Ub FRET, acceptor:donor ratio, 45 min; inhibition, % at 10 µM; 0.6% of 140,000 active; AID 1347404; in the data active means inhibition above about 25%
# Target sequence (P62877 whole entry, looked up): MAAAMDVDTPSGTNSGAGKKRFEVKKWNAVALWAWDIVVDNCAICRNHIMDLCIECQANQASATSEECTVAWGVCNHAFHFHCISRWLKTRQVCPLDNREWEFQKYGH
# Target sequence (Q13616 whole entry, looked up): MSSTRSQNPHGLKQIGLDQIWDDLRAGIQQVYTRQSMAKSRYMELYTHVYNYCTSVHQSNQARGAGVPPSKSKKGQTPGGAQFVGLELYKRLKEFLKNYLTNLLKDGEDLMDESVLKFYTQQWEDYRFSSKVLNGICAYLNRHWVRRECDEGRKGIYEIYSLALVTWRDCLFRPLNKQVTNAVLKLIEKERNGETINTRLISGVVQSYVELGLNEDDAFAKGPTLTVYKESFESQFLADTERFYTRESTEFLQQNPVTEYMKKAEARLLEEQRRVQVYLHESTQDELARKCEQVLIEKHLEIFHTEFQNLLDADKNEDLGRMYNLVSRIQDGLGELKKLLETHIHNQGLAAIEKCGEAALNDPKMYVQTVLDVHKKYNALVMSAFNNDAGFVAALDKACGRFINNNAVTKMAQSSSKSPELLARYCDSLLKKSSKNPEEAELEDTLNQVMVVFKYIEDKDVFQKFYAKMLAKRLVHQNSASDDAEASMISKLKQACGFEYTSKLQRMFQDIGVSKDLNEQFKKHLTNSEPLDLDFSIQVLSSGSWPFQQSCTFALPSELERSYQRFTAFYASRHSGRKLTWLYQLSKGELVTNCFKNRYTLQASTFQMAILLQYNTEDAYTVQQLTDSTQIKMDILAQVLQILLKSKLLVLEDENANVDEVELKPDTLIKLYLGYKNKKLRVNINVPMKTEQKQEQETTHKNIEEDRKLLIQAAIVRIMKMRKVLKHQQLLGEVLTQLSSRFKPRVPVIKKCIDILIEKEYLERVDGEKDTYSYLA
# Numbers without * were called inactive.
SMILES,ROC1-CUL1 inh
COc1cc(/C=C2\SC(=O)N(c3ccc(Cl)cc3)C2=O)c(Br)cc1OCC(=O)O,41.4*
CCOc1ccc(C(c2c(C)[nH]n(-c3ccccc3)c2=O)c2c(C)[nH]n(-c3ccccc3)c2=O)cc1OC,8.3
COC1=CCCSC1=Nc1ccccc1,29.9*
COc1cccc(CNC(=O)N2CCC(Cn3cc(CO)nn3)CC2)c1,36.0*
Cc1cc2nnc(SCC(=O)Nc3ccc4c(c3)OCCO4)n2c2ccccc12,8.4
O=C(Nc1cccc(NC(=O)c2cc(I)ccc2Cl)c1)c1ccco1,3.2
COc1ccccc1C(=O)N[C@@H]1c2ccccc2C2(CCN(C(=O)Cc3ccsc3)CC2)[C@H]1OC,-5.3
O=C(CN(c1ccc(Cl)c(C(F)(F)F)c1)S(=O)(=O)c1ccccc1)Nc1cc(C(F)(F)F)ccc1Cl,-6.8
O=C(Nc1ccccc1)Oc1c(Cl)cc2oc(=O)sc2c1Br,16.0
CC(C)NC(=O)CN(Cc1ccc(Cl)c(Cl)c1)S(=O)(=O)c1ccc(Cl)cc1,-7.1
CC(C)CCn1c(SCCCn2c(Br)nc3c2c(=O)[nH]c(=O)n3C)nc2c1c(=O)[nH]c(=O)n2C,-1.4
CCOC(=O)N1C=CC(C)=CC2CC(=O)N21 (configuration not stated),14.3
O=C1C=CC([N+](=O)[O-])=CC(C(=O)/C=C/c2ccccc2)C1=O (configuration not stated),82.5*
C(=C\c1cccnc1)/c1ccc(/C=C/c2cccnc2)cc1,-0.4
CCc1ccc(S(=O)(=O)n2nnc3ccccc32)cc1,26.1*
CCC(C(=O)Nc1cc(C(=O)OC)ccc1C(=O)OC)c1ccccc1 (configuration not stated),8.5
Cc1cccc(C(=O)Oc2ccc(/C=C3/N=C(c4ccccc4Cl)OC3=O)cc2)c1,6.8
CCOc1cc(/C=C2\C(=O)N(c3cccc(C(=O)O)c3)N=C2C(F)(F)F)ccc1OCC(=O)Nc1ccccc1OC,15.3
COc1ccc(NC(=O)c2ccccc2OC)c([N+](=O)[O-])c1,-1.0
CCOc1ccc2nc(N)sc2c1,-3.3
CC1=Nc2nc(SCc3cccc(Cl)c3)nn2C(c2cccs2)C1C(=O)Nc1ccc(Cl)cc1 (configuration not stated),-2.6
C/C=C/c1nc(SC)c(C#N)c(=O)[nH]1,61.7*
CC#CCN1C(=O)NC(CCCc2ccccc2)(C2CCN(C(=O)c3cccnc3OC)CC2)C1=O (configuration not stated),7.0
COC1=CC(=O)OC1C(O)CCc1ccc2c(c1)OCO2 (configuration not stated),2.3
Cc1ccc(/C=C2/C(=O)N(C)C(=S)N2C)cc1,-7.2
SMILES,ROC1-CUL1 inh
Cc1ccc(N2C(=O)C(=O)N=C(Cl)C2Cl)cc1 (configuration not stated),5.3
Cc1cccc(NC(=O)COc2ccc(Br)cc2C=C2C(=O)NC(=S)NC2=O)c1,-0.4
CC(C)CCNC(=O)/C=C/c1ccc(Cl)c(Cl)c1,-3.0
CC(C)Oc1ccc(CC2=NC(=S)NC2=O)cc1,3.6
O=C(/C=C/c1ccc(Cl)c(Cl)c1)NCCC1=CCCCC1,7.1
Cc1ccc2nc(N=C3N=C(CSc4nnnn4-c4ccccc4)CC(=O)N3)nc(C)c2c1,0.1
CCCCCCCC(=O)Nc1ccc(N(C)C)cc1,-0.7
CC1(O)CC(=O)C(C(=O)OCc2ccccc2)C(c2ccc(O)cc2)C1C(=O)OCc1ccccc1 (configuration not stated),7.8
Cc1c(Cl)cccc1NC(=O)c1sc2nc(-c3ccc(F)cc3)ccc2c1N,0.5
C=CCNC(=S)Nc1ccc(OCc2nc3ccccc3s2)cc1,7.2
O=C1NN(c2ccccc2)C(=O)/C1=C/c1cc(Br)ccc1OCCCOc1ccc(Cl)cc1,18.1
CC(C)c1ccc(/C=C2\SC(=O)N(Cc3ccc(F)cc3)C2=O)cc1,5.4
CCCCC1C(=O)N=C2CC(c3ccccc3)CC(=O)C2C1=O (configuration not stated),27.7*
CC(=O)c1ccc(Oc2cc(C#N)c(C#N)cc2-n2nnc3ccccc32)cc1,5.7
CN1CC=C2C(C#N)C(=N)C(C#N)(C#N)C(c3ccc(Br)s3)C2C1 (configuration not stated),44.8*
CCOC(=O)c1c(C)sc(-c2c(-c3cc(C)ccc3C)[nH]c3c2c(=O)[nH]c(=O)n3C)c1O,49.0*
O=C(O)c1cc(S(=O)(=O)Nc2ccc(Br)cc2)c(Cl)cc1Cl,7.5
CC(C)c1cc(N)cc(C(=O)O)c1O,2.5
CC(C)(Oc1ccc(C2CCCCC2)cc1)C(=O)O,66.4*
Cc1ccc2nc(/C(C#N)=C/c3coc4ccccc4c3=O)[nH]c2c1,25.9*
CCOc1nc2c(ncn2C)c(=O)n1C,-5.1
O=[N+]([O-])c1cccc(Nc2ncnc3sc4c(c23)CCCC4)c1,-1.3
Cc1cc(C(=O)NC2CCCc3nc(-c4cccnc4)ncc32)c(C)o1 (configuration not stated),6.9
O=C(O)Cc1ccccc1Sc1cccc(C(F)(F)F)c1,-1.4
O=C(Nc1ccc(OCCOc2ccccc2)cc1)c1ccco1,13.2
SMILES,ROC1-CUL1 inh
Cc1ccc(CCC(=O)N2CCC(Cn3cc(CO)nn3)CC2)cc1C,0.4
CCOc1cc(/C=C2/C(=O)NN(c3ccc(F)cc3)C2=O)ccc1OC(C)C,4.7
CCN1C(=O)/C(=C/c2ccc(-c3ccc(Cl)c(C(=O)O)c3)o2)C(=O)NC1=S,87.1*
O=C1CSC2=NC3=C(CCC/C3=C\c3ccc(Br)cc3)C(c3ccc(Br)cc3)N12 (configuration not stated),11.1
CN1C2CCCC1CC(NC(=O)c1cc(Cl)cc3[nH]cnc13)C2 (configuration not stated),-5.5
CCOc1ccccc1N(CC(=O)NN=C1CCN(C)CC1)S(=O)(=O)c1ccc(C)cc1,1.1
COc1ccc(OCCSc2nnc(-c3cccs3)n2C)cc1,-0.8
CC1CCc2c(sc3nnn(Cc4cccc(C(=O)OC(C)C)c4)c(=O)c23)C1 (configuration not stated),-4.1
Cc1cccc(NC(=O)CN2C(=O)S/C(=C/c3ccc(-c4cc(C(=O)O)ccc4Cl)o3)C2=O)c1,21.4
CC1C(=NC(=O)CSc2nnc(-c3ccccc3)n2-c2ccccc2)C(=O)N(c2ccccc2)N1C (configuration not stated),-2.7
CCOC(=O)c1cc(C)sc1NC(=O)CN1CCCCC1,-3.8
O=C1NC(=Nc2cc(Cl)cc(Cl)c2)S/C1=C\c1ccco1,27.7*
C=CCn1c(Sc2nc3c(C(=O)OCC)nnn3c3ccccc23)nnc1-c1ccccc1,4.7
CC(=O)c1nn(-c2ccc(Br)cc2)cc1C(=O)c1cc2ccccc2oc1=O,1.5
O=C1NC(=O)C(=Cc2cc(Cl)c(OCc3ccc(C(=O)O)cc3)c(Cl)c2)C(=O)N1,-2.2
COCc1cn(CC2CCN(C(=O)NCc3ccccc3F)CC2)nn1,-7.8
Cc1cc2nn(-c3ccc(Cl)cc3)nc2cc1NC(=S)NC(=O)c1ccccc1I,-2.2
O=C(Nc1cc2nc3ccccc3nc2cc1NC(=O)c1cccc([N+](=O)[O-])c1)c1cccc([N+](=O)[O-])c1,0.2
O=c1/c(=C/c2ccccc2O)sc2n1C(c1cccs1)C1=C(N=2)c2ccccc2CC1 (configuration not stated),-6.4
CN(C)c1cc[n+](Cc2ccccn2)cc1,0.1
CC(=O)N=C1C(=O)c2c(NC(C)=O)cccc2C(=O)C1Br (configuration not stated),60.1*
CC(C)S(=O)(=O)NCc1nc(NCCCc2ccccc2)c2ccccc2n1,2.2
CCC(C)NS(=O)(=O)c1ccc(OC)c(C(=O)O)c1 (configuration not stated),-1.2
O=C1c2ccccc2C(=O)c2c1nnn2Cc1ccc(F)cc1,13.2
O=C1NN(c2ccc(Br)cc2)C(=O)/C1=C\c1ccccc1OCc1ccccc1,22.7
O=C1C2=CC(C=NCC(O)CO)C(=O)N2c2ccccc21 (configuration not stated),25.3*
O=C(O)c1ccc(N2N=C(c3ccccc3)/C(=C/c3ccco3)C2=O)cc1,33.1*
